# Source: the supplement of paper PMC6555819
# Tests used:
# Experiment in all cases: PBM binding z-score (relative to random genomic background probes); higher = stronger binding; sequences stand for … in GC…GCGATTGACAGCGTAGAATGAAGG
# [1] = system: RARb homodimer (NR concentration 270 nM)
# In short: (§1)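 The probes on custom Agilent 4×180K protein-binding microarrays were double-stranded, with 34-nt variable regions bearing direct-repeat seeds, single-nucleotide variants, half-site ablations and random human genomic background sequences. Incubation lasted 1 h with ligand-free nuclear receptor dimers in PBS pH 7.4, 2% milk, 0.02% Triton X-100, 1 mM DTT, 0.2 mg/mL BSA and 0.4 mg/ml salmon testes DNA. Antibodies against each partner (one per run) detected bound dimers, and fluorescence scans were regression-normalized. Binding z-scores take the random background probes as reference.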
# [2] = system: RARg:RXRa (NR concentration 270 nM, RXRa partner concentration 90 nM)
# In short: as §1
# [3] = system: RARg homodimer (NR concentration 270 nM)
# In short: as §1
# [4] = system: RXRa DBDmut IVT, anti-RXR (DBD mutation: RXRa K156A/R161A, NR concentration 90 nM)
# In short: as §1
# [5] = system: RXRa homodimer (NR concentration 180 nM)
# In short: as §1
# [6] = system: THRa:RXRa (NR concentration 90 nM, RXRa partner concentration 90 nM)
# In short: as §1
# [7] = system: THRa homodimer (NR concentration 90 nM)
# In short: as §1
# [8] = system: VDR homodimer (NR concentration 270 nM)
# In short: as §1
Sequence,PBM binding z-score [1],PBM binding z-score [2],PBM binding z-score [3],PBM binding z-score [4],PBM binding z-score [5],PBM binding z-score [6],PBM binding z-score [7],PBM binding z-score [8]
CGTCCAAGGTCATAGGAGCTCAGTGAAGACAGAT,3.58,5.66,5.78,3.96,5.68,4.03,2.37,2.47
TCTGCTCGGTCAACGATGGTCAGCTAATCTGCTA,1.65,1.41,2.83,0.129,0.25,0.269,-0.89,-0.978
GGAACGAGGGCATTCGATTTGATAGCATGGCGAT,0.884,1.28,1.49,3.11,1.01,1.09,-0.234,1.9
TAGCCTAGGTCAGATCGGGCCAGTATGCGCTATA,2.29,2.85,3.88,-0.301,1.48,4.04,0.0471,-0.51
CCGACTGGGGCATGGTTACCATAACGCACAGCCA,-0.189,-0.0426,0.399,-0.99,-0.131,-0.641,-0.739,-0.781
TTACCAAGGTGAGGTGAGGTCGTTGATCCAACTC,2.09,1.42,1.41,0.267,1.86,4.41,2.84,2.28
CCAGACAGGTGAAAGGCAACTCAGTCTGGTACGC,0.304,0.225,0.332,-0.268,0.712,0.000923,-0.701,0.202
TTACCAAGGTGAATGGTCGTTGATGCACGCCTTG,0.707,0.538,0.576,-0.0991,0.73,1.47,0.775,0.132
GTACCAAGGCGAATAGGTCGTTGATGAGTAGGCG,0.278,0.265,0.191,-0.465,0.543,0.0285,-0.524,-0.0798
TAGCCTAGGTCATTTAGGGGCCAGTATAGAAAGC,3.12,5.9,4.36,1.98,2.63,3.47,0.467,1.63
ACTATTAGTTGACTTACGGCAACCGATACGACGC,0.0214,0.528,0.668,0.643,0.39,0.386,-0.0482,-0.179
CTACCAAGGTGAACAAGGTCGTTTATTACTATTC,2.34,1.72,1.55,2.29,1.77,3.26,2.33,3
TCTAGTTGGTCACGGAGGTTACACACGACGGGTA,2.39,2.29,2.43,0.609,2.16,1.71,0.725,0.629
ACTAGCAGGCCAAGTTCGGGTCACTCAAACAAAG,2.96,3.14,2.14,0.623,1.81,3.55,2.61,2.1
TCTTGTAGACCAAAGGTTAAGAAAGCCGAAGCCT,1.34,1.88,0.82,0.533,2.54,1.3,-0.878,-0.489
GCATATATGTAATACAAGGTGAAAGTCCGATTGT,0.691,0.257,0.615,0.612,0.52,2.79,1.14,-0.0295
ACTAGTTGGTCAGCGGAGGTCACACACAATTCGG,4.09,3.96,4.21,0.9,3.77,4.32,2.89,3.02

Sequence,PBM binding z-score [1],PBM binding z-score [2],PBM binding z-score [3],PBM binding z-score [4],PBM binding z-score [5],PBM binding z-score [6],PBM binding z-score [7],PBM binding z-score [8]
CCGACTGGGGCAAAAGTTACCATACTCAGTACGA,0.168,0.333,0.253,0.584,0.278,-0.144,-0.251,-0.248
CAAACTAGGTCATTGACAGGACAGTGAATAGTAA,2.83,4.74,4.67,2.28,2.89,2.91,1.01,1.51
CAAACTAGGTCAAGCTCAAAGTCGGTTTGTGCCA,3.34,4.06,4.98,1.53,2.55,3.2,1.34,0.374
ACTGACAGGTGATGAAGGTAACTCAGGCTATCAT,-0.0164,0.199,0.358,-0.478,0.16,0.769,-0.122,-0.152
TCTCGGAGGACCCGAAGGTCAGAGCTTTCCAGAG,2.83,2.16,1.76,-0.207,1.82,1.62,-0.184,-0.145
CCTGCTAGGTCGATGGTCAGCTAAAGCAGCTCGC,0.8,0.222,0.416,0.224,-0.11,0.103,-0.265,-0.719
ATATGTAGGTGATCGGGTCATTCAGTTTGCGCAT,2.55,2.48,1.78,1.09,2.44,2.91,2.14,3.46
CAGCCTAGGCCAGGGCCAGTATAGGAGGAACGTT,-0.366,-0.536,0.11,-1.57,-0.601,-0.884,-0.601,-0.322
CCTGCTAGGTCAATGGGCAGCTAAAGCAGCTCGC,2.4,3.12,4.03,0.674,1.35,1.99,0.0215,-0.152
CCTACTGGGCCAAGGTCATTGGTCAGTCAAAGCA,3.51,3.85,3.86,0.988,3.73,3.48,2.62,3.41
GCTTACGGGTCGAAGGTTATAGCATGAATAGAAT,0.86,2.31,1.28,0.891,3.72,1.55,-0.161,0.682
TCGAGTAGGTGACCAATGGGGCATTCAGCTTTCT,0.62,0.353,0.0885,-0.0137,0.185,-0.147,-0.979,-0.776
AGAATGAGGTTATTAAGATCAGGAAATTGCGGTC,0.491,1.3,0.9,1.99,1.75,2.06,0.497,1.18
TAGCCTAGGTCATGGGCCAGCATACCACGCGAAC,2.95,4.29,4.36,-0.00159,3.28,3.04,0.897,0.227
CAAACTAGGTCACTGGAAGGTCAAAGTCCGCATG,5.21,7.66,6.65,1.96,5.54,4.3,2.43,3.86
TCTAGCAGGCCAGAGGCTCACTCAAGAGGTACGG,-0.995,-0.48,-0.695,-0.462,-0.277,-0.767,-1.59,-1.07
GGAACGAGGGCGAGTTGATAGCAGAGTTTGATGG,-0.0873,-0.0842,0.176,1.73,0.0566,-0.305,-0.578,1.12
